# Source: PubChem BioAssay
# Most compounds without a hit are left out; they make up all but 3.4% or so of the library.
# MEKK2wt PB1 HTS: raises or lowers MEK5 binding to wildtype human MEKK2 PB1 domain; bead flow cytometry, Alexa488-MEK5 binding to MEKK2 WT; actives lie on both sides; binding response (% of control), % at 10 µM; actives 1.1% (n = 290,000); AID 1531; in the data active means binding response below about 67% or above about 130%
# TMEM16A act: mouse TMEM16A channel activation, primary screen. actives 0.3% (n = 340,000). Q8BHY3. B-score at 10 µM. AID 623877. HEK293 TMEM16A/YFP-H148Q/I152L, iodide quench fluorescence; stronger effect = lower value;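 active means fluorescence-ratio B-score plate-corrected deviation score at least 3 library SD below zero, with starting fluorescence score within 5 deviations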;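 further: channel opened by trigger with iodide after compound preincubation; score built on the fluorescence ratio of max minus min over baseline; more negative score means more quench and so TMEM16A activation or potentiation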
# MEKK2 mut-MEK5: signal of MEK5 binding to mutant human MEKK2 PB1 domain; actives 0.35% (n = 290,000); bead flow cytometry, Alexa488-MEK5 binding to MEKK2 mutant; AID 1530; percent response, % at 10 µM; in the data active means percent response above about 24%, passing the limit was not always enough
# ANO1 block: mouse TMEM16A channel inhibition, primary screen; Q8BHY3; HEK293 TMEM16A/YFP iodide influx fluorescence, ionomycin; normalized B-score (activity score, 25-100; higher = stronger inhibition) at 10 µM; actives 1.2% (n = 310,000); AID 588511;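 active means ratio plate-corrected score three or more library SD toward inhibition, starting fluorescence score within five deviations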;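 further: score derived from kinetic fluorescence span divided by baseline fluorescence per well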
# NTR1 agonist: agonists of human neurotensin receptor NTR1; P30989; NTR1-U2OS beta-arrestin-GFP spot imaging, agonist mode; activation, % at 20 µM; actives 0.17% (n = 330,000); AID 493036;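 active means activation at or above 40% of the spot to cytoplasm intensity ratio, with at least 20 cells analyzed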;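 further: 0% = DMSO without peptide and 100% = 100 nM NTR1 peptide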
# MEKK3 PB1 HTS: MEKK3-MEK5 PB1 interaction, increase or decrease | AID 1529 | actives 1.4% (n = 290,000) | binding response (% of control), % at 10 µM | Q99759 | bead-based flow cytometry, Alexa488-MEK5 binding to MEKK3; actives lie on both sides; 0 = blocked by unlabeled MEK5, 100 = vehicle;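 active means binding response more than 3 SD above or below the average of its plate-row segment, actives on both sides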;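 further: Alexa488 bead fluorescence after subtracting the streptavidin-only scavenger bead signal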
# Active calls of the source: *; i = inactive; / = no result shown.
SMILES,MEKK2wt PB1 HTS,TMEM16A act,MEKK2 mut-MEK5,ANO1 block,NTR1 agonist,MEKK3 PB1 HTS
CC(OC(=O)CCCN=C1NS(=O)(=O)c2ccccc21)C(=O)Nc1ccccc1F (centres undefined),/,i,/,i,2,/
CC1(N2CCOCC2)C(=O)c2ccccc2C1=O,103,i,0,i,-1,109
OC(COc1ccc(CNCCc2ccc(C(F)(F)F)cc2)cc1)CN1CCCCC1 (centres undefined),150*,i,2,i,0,107
Cc1ccc(C(=O)NNC2CC(=O)N(c3ccc4c(c3)OCCO4)C2=O)cc1 (centres undefined),104,i,4,i,-1,102
C/C(CC(=O)Nc1ccc(Cl)c(C(F)(F)F)c1)=N\NC(=O)c1cnccn1,100,i,1,i,-2,104
CN1CCN(C2=C(Cl)C(=O)C(c3cnc(N4CCCCC4)s3)=C(Cl)C2=O)CC1,94,i,1,100*,7,79
CC(C)(C)C1CCC2(CC1)C(C#N)=C(SCC(=O)NC1CCCCC1)NC(=O)C2C#N (centres undefined),97,i,-1,100*,4,101
CC1CCC(NC(=O)c2ccc(S(C)(=O)=O)cc2)CC1 (centres undefined),94,i,-1,i,0,104
Cc1c(Cl)sn(-c2ccc(Cl)cc2)c1=O,101,-14*,0,/,1,102
CN(CC(=O)Nc1c(Cl)cccc1Cl)C(=O)CNC(=O)c1ccco1,/,i,/,/,0,/
Cc1ccc(C(C[N+](=O)[O-])n2nc(C)cc2C)cc1 (centres undefined),104,i,4,i,51*,101
Cn1cnc([N+](=O)[O-])c1S(=O)(=O)Oc1ccc(Cl)cc1,/,i,/,/,/,/
CN(C(=O)c1cc2c(=O)n3ccccc3nc2n1C)C1CCCCC1,101,i,1,i,1,102
O=C(OCc1nc(-c2ccccc2Cl)no1)c1ccco1,/,i,/,/,0,/
CN(Cc1ccccc1)C(=O)c1[nH]cnc1C(=O)NCc1ccccc1,/,-8.1*,/,/,-2,/
CCOC(=O)c1ccc(N2C(=O)C=CC2=O)cc1,101,i,-1,25*,-1,100
CCOc1ccc(N2C(=O)CC(NCCNc3ccc([N+](=O)[O-])cn3)C2=O)cc1 (centres undefined),64,i,-25,25*,1,65
O=C(CNC(=O)c1ccccc1F)OC(C(=O)Nc1cc(C(F)(F)F)ccc1Cl)c1ccccc1 (centres undefined),91,i,-5,i,-3,95
O=C(CNC(=O)C1CCCCC1)OCC(=O)c1ccc(Br)cc1,92,i,-4,/,0,94
CCCCc1ccc(C2C(C#N)=C(N)SC(N)=C2C#N)s1,100,/,4,100*,1,99
CCOc1ccc(NC(=O)c2ccccc2NS(=O)(=O)c2ccc(F)cc2)c([N+](=O)[O-])c1,102,i,0,25*,5,103
CC1CC(C)(C)N(C(=O)CSc2ccc(-c3ccc(F)cc3)nn2)c2ccccc21 (centres undefined),101,i,2,100*,19,106
Cc1ccc(C(=O)Nc2ccc(S(=O)(=O)Nc3ncccn3)cc2)cc1[N+](=O)[O-],104,i,5,i,-1,103
O=S(=O)(c1cccc2cccnc12)N1CCCCC1,105,i,5,i,-1,104
COc1ccc(NC(=O)CNC(=O)C2CCCCC2)cc1,101,i,2,i,1,97
Cc1cccc(N(C)S(=O)(=O)c2ccc(-c3cnc(C4CC4)o3)cc2)c1,97,i,-4,i,6,97
COCCn1cc(-c2csc(N)n2)c2ccccc21,101,i,1,i,3,100
CSc1ccccc1NC(=O)CO/N=C(\C)c1cc2ccccc2o1,98,i,-4,25*,3,96
